Source: PubChem BioAssay
APOBEC3A inh: inhibitors of human APOBEC3A DNA deaminase; AID 493011; P31941; inhibition, % at 20 µM; 0.41% of 330,000 active; recombinant A3A, FAM/TAMRA ssDNA deamination fluorescence;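 active = at least 40% inhibition at 20 µM here, with at most 30% in a related deaminase screen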;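 also: plate controls were A3A with DMSO for no effect and wells lacking A3A enzyme for full effect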
Target sequence (P31941 whole entry, looked up): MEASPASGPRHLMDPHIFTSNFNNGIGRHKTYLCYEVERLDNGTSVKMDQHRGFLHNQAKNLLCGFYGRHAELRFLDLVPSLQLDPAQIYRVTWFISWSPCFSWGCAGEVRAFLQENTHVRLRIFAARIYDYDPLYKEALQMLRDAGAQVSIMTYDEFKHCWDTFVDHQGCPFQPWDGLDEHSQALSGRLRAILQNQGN
PHOSPHO1 inh: inhibitors of human PHOSPHO1 phosphatase | inhibition, % at 13.3 µM | 1.1% of 290,000 active | AID 1565 | recombinant PHOSPHO1, absorbance phosphatase assay | Q8TCT1; in the data active = inhibition above about 60%
esBAF inh: blocks esBAF chromatin remodeling in mouse ES cells. AID 602393. Bmi1-luciferase knock-in reporter, 24 h; 100% = twice the neutral-well signal. reporter increase, % at 12.5 µM. 2% of 350,000 active; in the data active = activation above about 40%;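 also: 0% = median of the plate's neutral control wells and 100% = double that signal; a rise in the Bmi1 reporter signal indicates esBAF inhibition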
MITF TRPM1 HTS: increases MITF-driven TRPM1 promoter luciferase signal; SK-MEL-5 TRPM1-promoter luciferase, 24 h; % of positive control, neutral wells = 0; activation, % at 12.5 µM; 0.75% of 300,000 active;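 active = mean activation of at least 80% with every replicate also reaching 80%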;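 also: 0% = neutral control wells and 100% = parthenolide positive control wells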
A3G deaminase: inhibitors of human APOBEC3G DNA deaminase. inhibition, % at 20 µM. recombinant A3G, ssDNA deamination FAM/TAMRA fluorescence. Q9HC16. AID 493012. 0.28% of 330,000 active;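 active = inhibition of at least 40% at 20 µM, with no more than 30% in the related APOBEC3A deaminase screen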;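 also: plate controls were DMSO wells with A3G for no effect and wells lacking A3G enzyme for full effect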
Target sequence (Q9HC16 whole entry, looked up): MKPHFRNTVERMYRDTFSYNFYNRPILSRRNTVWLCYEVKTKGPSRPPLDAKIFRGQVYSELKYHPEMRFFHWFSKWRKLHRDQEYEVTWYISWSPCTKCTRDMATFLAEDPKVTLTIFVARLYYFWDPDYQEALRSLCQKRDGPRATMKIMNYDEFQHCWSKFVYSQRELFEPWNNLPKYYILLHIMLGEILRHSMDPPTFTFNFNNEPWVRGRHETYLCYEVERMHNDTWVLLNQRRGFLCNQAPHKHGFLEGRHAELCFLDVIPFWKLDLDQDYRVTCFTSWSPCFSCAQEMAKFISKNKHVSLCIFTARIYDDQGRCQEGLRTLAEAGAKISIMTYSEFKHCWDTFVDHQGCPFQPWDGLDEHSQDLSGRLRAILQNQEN
Wnt bcat act: activates Wnt/beta-catenin signaling in a reporter cell assay. activator, plate reader. activation, % at 9.35 µM. 1.2% of 300,000 active; in the data active = activation above about 30%, passing the limit was not always enough;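 also: 0% = neutral control wells and 100% = positive control wells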
A3A conf: confirmation of human APOBEC3A DNA deaminase inhibitors. shares compounds with APOBEC3A inh. recombinant A3A, ssDNA deaminase UDG fluorescence assay. inhibition, % at 20 µM. 63% of 1,400 active. AID 493151;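 active = inhibition reaching a set limit, 80% of the first screen's cutoff, at 20 µM in any replicate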;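 also: plate controls were DMSO wells with A3A for no effect and wells lacking A3A enzyme for full effect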
UDG A3A counter: counter-screen for APOBEC3A inhibitors: UDG. shares compounds with APOBEC3A inh. UDG counterscreen, FAM/TAMRA uracil oligo fluorescence. inhibition, % at 20 µM. 1,000 tested, under 10 active. AID 504714; call rule not given here
Numbers without * were called inactive; ? = inconclusive; · = no result shown. Sampled rows, rich in hits. Any-hit rate of the full collection: about 3.6%.

SMILES	APOBEC3A inh	PHOSPHO1 inh	esBAF inh	MITF TRPM1 HTS	A3G deaminase	Wnt bcat act	A3A conf	UDG A3A counter
CN1CCN(S(=O)(=O)c2cccc(C(=O)N3CCN(c4ccccc4F)CC3)c2)CC1	44.5*	·	-3.7	5.5	14.9	-1.7	44.6*	-2.9
COc1ccc2sc(NC(=O)c3ccco3)nc2c1	61.0*	96.3*	-67.8	-0.6	29.4	5.5	47.9*	-1.6
COc1ccc(CN(C(=O)c2ccco2)C2CCS(=O)(=O)C2)cc1 (stereo not drawn)	72.1*	46.5	·	-7.6	-8.2	3.3	-6.4	1.7
CC(C)[C@H](NC(=O)c1ccco1)C(=O)OCc1cc(=O)n2c(n1)sc1ccccc12	62.7*	10.9	6.3	-4.5	16.8	2.2	39.4*	-1.7
O=C(OCc1cc(=O)n2c(n1)sc1ccccc12)c1ccc(O)cc1O	61.5*	47.7	0.4	35.7	22.7	-3.3	22.8*	0.1
COc1ccc2oc(C(=O)OCC(=O)Nc3ccc(NC(C)=O)cc3)c(C)c2c1	46.6*	·	4.6	6.7	2.2	5.8	0.3	·
O=C1NC(c2ccc(Br)cc2)Nc2sc3c(c21)CCC3 (stereo not drawn)	4.1	-57.1	2.9	-13.7	1.4	7.6	·	·
C[C@@H]1CN([C@H](C)CO)C(=O)c2cc(-c3cncnc3)cnc2O[C@H]1CN(C)Cc1ccccc1	·	·	-4.8	·	·	·	·	·
CCc1nnc(NC(=O)C2COc3ccccc3O2)s1 (stereo not drawn)	-3.7	1.0	·	8.0	-6.0	·	·	·
COc1ccc(NC(=O)Nc2ccc3c(c2)[C@@H]2C[C@@H](CC(=O)NCc4ccc5c(c4)OCO5)O[C@@H](CO)[C@@H]2O3)cc1	·	·	-0.8	·	·	·	·	·
Nc1nnc(SCC(=O)N2CCN(Cc3ccccc3)CC2)s1	64.0*	51.4	-6.0	-5.0	19.6	1.4	23.9	·
O=C(C[C@H]1CC[C@@H]2[C@H](COC[C@H](O)CN2C(=O)c2ccc(F)cc2)O1)N1CCCCC1	·	·	-3.6	·	·	·	·	·
COc1ccc(NC(=O)c2ccc(OCC3CCCO3)cc2)cc1OC (stereo not drawn)	49.8*	·	51.1*	38.3	16.1	10.6	36.1*	0.0
C=C(C)CN(CC)C(=O)CCc1nnc(CCCc2ccccc2)o1	-0.5	6.6	·	54.9	-9.2	13.3	·	·
CCCCCCC(=O)Nc1nc(C)c(-c2csc(Nc3cc(Cl)ccc3C)n2)s1	2.4	-78.8	-9.7	-10.8	23.6	-4.5	·	·
CCN1CCN(c2ccccc2NC(=O)c2ccc(-n3cccn3)cc2)CC1	46.0*	·	-5.5	2.7	9.4	-1.7	27.7	·
CC(C)NC(=O)Nc1ccc2c(c1)C(=O)N([C@@H](C)CO)C[C@H](C)[C@H](CN(C)C(=O)Nc1cccc3ccccc13)O2	·	·	-6.6	·	·	·	·	·
C[C@H](CO)N1C[C@H](C)[C@@H](CN(C)C(=O)Nc2ccc(N3CCN(C)CC3)cc2)OCc2cn(nn2)CCCC1=O	·	·	-2.3	·	·	0.4	·	·
COCc1cc(C)nc(N2CCN(Cc3ccccc3)CC2)c1C#N	72.3*	78.3*	-5.9	4.3	16.5	0.3	66.0*	-1.8
Oc1ccc(/C=N/Nc2ccc(C(F)(F)F)cn2)c(O)c1	0.0	32.7	·	-1.5	-4.3	4.9	·	·
COc1ccc(NC(=O)Nc2cccc3c2O[C@@H](CN(C)C(=O)Nc2ccc(F)cc2)[C@H](C)CN([C@@H](C)CO)C3=O)cc1	·	·	-4.6	·	·	·	·	·
O=C1OC(c2ccc3c(c2)OCO3)=N/C1=C\c1ccc(C(=O)O)cc1	40.2*	31.3	0.0	3.9	10.6	-1.3	32.2*	-2.6
CCCC(=O)Nc1ccc2c(c1)C(=O)N(C)[C@H]1CC[C@@H](CC(=O)NC3CCCC3)O[C@@H]1CO2	·	·	-3.4	·	·	·	·	·
CCNC(=O)Nc1ccc2c(c1)C(=O)N(C)[C@H]1CC[C@H](CC(=O)NCCOC)O[C@H]1CO2	·	·	-0.1	·	·	·	·	·
C[C@@H]1CCCCO[C@H](CN(C)S(=O)(=O)c2ccc(Cl)cc2)[C@@H](C)CN([C@H](C)CO)C(=O)c2cc(NC(=O)Nc3cccc4ccccc34)ccc2O1	·	·	-1.9	·	·	·	·	·
SMILES	APOBEC3A inh	PHOSPHO1 inh	esBAF inh	MITF TRPM1 HTS	A3G deaminase	Wnt bcat act	A3A conf	UDG A3A counter
Cc1cc(C)cc(NC(=O)c2nnn(Cc3cc(C)ccc3C)c2N)c1	5.0	2.0	0.6	13.1	0.2	·	·	·
C[C@@H]1CN([C@H](C)CO)S(=O)(=O)c2ccc(-c3ccc(F)cc3)cc2O[C@@H]1CN(C)C(=O)Nc1ccccc1F	·	·	-2.0	·	·	·	·	·
COc1ccc(NC(=O)c2cc3ccccc3o2)cc1OC	-2.2	·	?	35.2	-9.8	8.0	·	·
CCCCn1c2c(c(=N)c3c1CCC3)CCC2	62.7*	95.3*	-22.9	-31.0	21.4	·	77.9*	-0.5
C[C@@H]1CCCCO[C@H](CN(C)Cc2ccccc2)[C@H](C)CN([C@@H](C)CO)C(=O)c2cc(NC(=O)Nc3ccc(F)cc3)ccc2O1	·	·	5.1	·	·	·	·	·
CCN1C(=NCC2CC2)N[C@@H](c2cccc(C(F)(F)F)c2)C(C(=O)OC)=C1C	55.6*	-35.5	-3.6	1.0	8.2	·	67.3*	2.8
Cc1ccnc(Nc2nc3ccccc3o2)n1	-4.0	38.3	-59.9	-17.0	-2.7	3.6	·	·
O=C(Nc1cccc2ncccc12)c1ccc(Cl)cc1	65.5*	-33.5	-0.2	-9.3	19.9	-0.8	41.7*	·
C=CCOc1ccc(C(c2c(C(=O)O)[nH]c3ccccc23)c2c(C(=O)O)[nH]c3ccccc23)cc1	54.7*	9.3	1.4	-15.9	24.2	1.4	41.0*	-3.3
C[n+]1cccc(C(=O)N/N=C/c2ccc3c(c2)OCO3)c1	74.9*	16.0	7.2	5.7	17.7	1.3	69.5*	-1.2
C/C(=N\NC(=O)c1cc(C)[nH]n1)c1ccc(-c2ccccc2)cc1	-1.5	26.9	14.4	23.0	-9.6	4.3	·	·
O=C(CSc1ccc(-c2ccncc2)nn1)N1CCCCC1	101.6*	-20.0	·	-3.4	-2.1	0.4	3.6	5.5
CCC1Sc2ccc(S(=O)(=O)CCC(=O)N3CCc4ccccc43)cc2NC1=O (stereo not drawn)	66.4*	48.8	-8.2	-12.0	-3.6	-0.2	17.1	6.8
CCN1C(=NCCOC)N[C@@H](c2ccccc2)[C@H](C(=O)OC)[C@H]1C	45.8*	·	-8.8	1.3	9.1	-2.6	74.9*	0.6
CCCNC(=O)C1CCC(CNS(=O)(=O)c2cccc3nsnc23)CC1 (stereo not drawn)	0.9	24.2	-2.1	-1.5	-2.3	-2.5	·	·
COc1ccc(NS(=O)(=O)c2ccc3c(c2)[C@H]2C=CC[C@H]2[C@@H](c2ccc(C(=O)O)cc2)N3)cc1	48.7*	14.2	-2.8	-9.9	27.8	0.5	29.3*	1.1
Cc1cc(C)n(-c2cc(-n3nc(C)cc3C)ncn2)n1	-3.2	-13.6	1.3	·	-3.3	·	·	·
CCOc1cc(/C=C/c2cccc[n+]2C)ccc1OCC(=O)Nc1ccc(C)cc1	86.7*	32.5	8.3	4.1	21.8	3.0	73.7*	-1.9
